# PubChem BioAssay AID504861 (Broad Institute, 2011)
# Screen size: about 1,200 compounds; about 290 (24%) were called active. About 3% were inconclusive and are not listed.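 Rule for the calls: active = compounds lowering cell viability signal with fitted half-maximal concentration at most ten times their highest tested concentration; inconclusive = flat fit with 30 to 70% signal loss, or poor fit; inactive = the rest.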 The list is a sample of the results. Entries that show only a call come without a potency. Potency and affinity values are given separately.
# Assay: cytotoxicity in HEK293T cells – cell-based, CellTiter-Glo luminescence, cherry-picks, cytotoxicity control for LMP1 NF-kB inhibitor project, dose response (AID 504861)
# Settings: HEK293T viability, CellTiter-Glo ATP luminescence, 48 h; series mostly up to 26 µM
row,SMILES,outcome
1,O=C(CN1C(=O)c2ccccc2S1(=O)=O)c1ccccc1F,inactive
2,COc1ccc(NC(=O)N(CCN2CCCC2)Cc2cc3cc(OC)c(OC)cc3[nH]c2=O)cc1,inactive
3,CC(C)CC1C(=O)N(Cc2cn(CC3CCCCC3)nn2)CCS(=O)(=O)N1Cc1ccc(-c2ccc(F)nc2)cc1 (centres undefined),inactive
4,Cc1ccc(C(=O)Nc2ccc3ncccc3c2)cc1,inactive
5,O=C(Nc1ccccn1)NC1CCCCC1,inactive
6,CCC(C)N1C(=O)CCC1C(=O)N1CCN(c2ccc(F)cc2)CC1 (centres undefined),inactive
7,c1cncc(CNc2ncnc3ccc(-c4ccoc4)cc23)c1,inactive
8,O=c1cc(-c2ccccc2)[nH]c2ccc(F)cc12,inactive
9,CCOc1ccc(OCc2cccc(C(=O)N3CCCC3)c2)cc1,inactive
10,COc1ccc(-c2ccc3c(c2)S(=O)(=O)c2cccc(C(=O)NCc4cc(C)oc4C(F)(F)F)c2C3=O)cc1OC,inactive
11,COCCCNC(=O)CN1C(=O)COc2ccc(S(=O)(=O)N3CCOCC3)cc21,inactive
12,CN1CCc2cccc3c2C1Cc1ccc(O)c(O)c1-3 (centres undefined),inactive
13,CSc1ccccc1NC(=O)CN1CCCCC1C (centres undefined),inactive
14,COc1ccc2cc(-c3cc(C(=O)OCC(=O)Nc4c(C)n(C)n(-c5ccccc5)c4=O)c4ccccc4n3)ccc2c1,inactive
15,CCc1ccc(/C=C/C(=O)C2C(=O)c3ccccc3C2=O)cc1,inactive
16,N#CCCn1cc(C(=O)Nc2ccccn2)c(-c2ccccc2)n1,inactive
17,CC1=NN(C(N)=S)C(=O)C1N=Nc1cccc(C(=O)O)c1 (centres undefined),inactive
18,C[C@@]12C(=O)N(Cc3ccccc3)CC(=O)N1[C@H](/C=C/c1ccccc1)[C@@H]1C(=O)N(c3ccccc3)C(=O)[C@@H]12,inactive
19,COc1cc(OC)cc(C(=O)N[C@H](C(=O)OCC(=O)c2ccc(C)c([N+](=O)[O-])c2)C(C)C)c1,inactive
20,Clc1ccc(-n2ncc3c(N4CCCC4)ncnc32)cc1,inactive
21,COc1cc(CC(=O)N(c2ccccc2)c2nc(C)cs2)cc(OC)c1OC,inactive
22,Cc1nc2sc(-c3ccccc3)cc2c(=O)n1N,inactive
23,COCCN1CSC(=S)N(Cc2ccco2)C1,inactive

row,SMILES,outcome
1,O=C(Nc1ccc(Cl)cc1)Nc1nnc(CSCc2ccc(Cl)cc2)s1,inactive
2,COc1cc(NCCCCCCN)c2ncccc2c1OC,inactive
3,COc1cccc(/C=N\NC(=O)c2ccc(C)nc2)c1,inactive
4,O=C(C=C1SCCS1)/C=C/c1ccco1,inactive
5,COc1cccc(C(=O)CC(=O)C(=O)Nc2ccc(C)cc2Cl)c1,inactive
6,CCSC1=C(C#N)C(c2ccc(C)o2)CC(=O)N1 (centres undefined),inactive
7,Cc1cc(N=Cc2c(O)ccc3cc(Br)ccc23)no1,inactive
8,CCCC(=O)NCCCc1nc2ccccc2[nH]1,inactive
9,Cc1cc(=O)[nH]c(N/N=C/c2ccc(C)o2)n1,inactive
10,CCOc1ccc(/C=N/Nc2cc(N3CCOCC3)ncn2)c(O)c1,inactive
11,COc1ccc(NC(=O)c2cc3ccccc3oc2=O)cc1,inactive
12,O=C1c2ccccc2C(Nc2cccnc2)N1Cc1ccccc1 (centres undefined),inactive
13,C[C@H](CO)N1C[C@H](C)[C@@H](CN(C)C(=O)NC2CCCCC2)Oc2c(NS(=O)(=O)c3cn(C)cn3)cccc2C1=O,inactive
14,COc1ccc(C(c2sc3nc(C)nn3c2O)N2CCC(C(N)=O)CC2)cc1OC (centres undefined),inactive
15,CCCN(CCC)c1ncnc2nc[nH]c12,inactive
16,Cc1ccc(-n2nc(C(=O)NCc3ccc(C)o3)c3c4ccccc4n(C)c3c2=O)cc1,inactive
17,Cc1ccc(-c2nnn(CC(=O)N(Cc3ccco3)C(C(=O)NC(C)(C)C)c3ccncc3)n2)o1 (centres undefined),inactive
18,CCC(C)n1ncn(-c2ccc(N3CCN(c4ccc(OCC5COC(Cn6cncn6)(c6ccc(Cl)cc6Cl)O5)cc4)CC3)cc2)c1=O (centres undefined),inactive
19,CC(=C/c1ccccc1)/C=N/n1c(-c2ccncc2)n[nH]c1=S,inactive
20,N/C(=N\OC(=O)c1cccc(Br)c1)c1ccccn1,inactive
21,CCCc1c(C(=O)N/N=C(\C)c2ccccn2)nnn1-c1nonc1N,inactive
22,Cc1ccnc(NC(=O)c2cccc(NC(=O)c3ccc(Cl)c(Cl)c3)c2)c1,inactive
23,O=C(O)c1ccc(C=NN=C2c3ccccc3-c3ccccc32)cc1,inactive

row,SMILES,outcome
1,Cc1ccc(CCNC(=O)CCc2nc3ccccc3[nH]2)cc1,inactive
2,CCn1c2ccccc2c2cc(/C=N/n3c(-c4cc(C)[nH]n4)n[nH]c3=S)ccc21,inactive
3,O=C(O)c1cn2c3c(ccc(Cl)c3c1=O)OCC2,inactive
4,S=c1[nH]nc(C2CCCCC2)n1/N=C/c1ccncc1,inactive
5,CCN(CC)S(=O)(=O)c1ccc(N/N=C/c2ccc(O)cc2O)nc1,inactive
6,CCN(CC)S(=O)(=O)c1ccc(N=NC2=C(O)CCCC2=O)cc1,inactive
7,COC(=O)C1=NNC(C(=O)OC)C1c1ccccc1 (centres undefined),inactive
8,COCCCNCC1C(Oc2ccc(Cl)cc2)C(=O)N1c1ccccc1C (centres undefined),inactive
9,COc1ccc(C(=O)Nc2cc(C)c(NC(=O)c3ccccc3OC)cn2)cc1,inactive
10,COc1ccccc1-n1cc([C@@H]2C[C@H]3CN(c4ccccc4)C(=O)[C@]34CCCN24)cn1,inactive
11,COc1ccc2cc(C(N)=O)/c(=N\NC(=O)c3ccccc3)oc2c1,inactive
12,CCOC(=O)CNC(=O)CSc1nnc(NC(=O)c2ccc(C)cc2)s1,inactive
13,Nc1cc(=O)[nH]c(SCCSc2cc(Cl)ccc2Cl)n1,inactive
14,O=C(Nc1ccc(N2CCOCC2)cc1)c1cn2ccccc2n1,inactive
15,COc1cc(/C=C(\C#N)c2ccccn2)ccc1OCc1ccccc1Cl,inactive
16,CN(C)CCN(Cc1ccc(Cl)cc1)c1ccccn1,inactive
17,CCn1c2ccccc2c2cc(/C=N/n3c(C)nnc3C)ccc21,inactive
18,Cn1cccc1C(=O)OCC(=O)Nc1ccc2c(c1)OCO2,inactive
19,Cc1ccc2oc(C(=O)Nc3ccc(S(=O)(=O)Nc4onc(C)c4C)cc3)c(C)c2c1,inactive
20,O=C(CN1C(=O)c2ccccc2S1(=O)=O)c1ccc(F)c(F)c1,inactive
21,CC(=O)c1sc(NC(=O)C2COc3ccccc3O2)nc1C (centres undefined),inactive
22,Cc1ccccc1NC(=O)CN1C(=O)S/C(=C\c2cccn2-c2cccc(C(=O)O)c2)C1=O,inactive
23,O=C(O)/C=C/c1ccc2ccccc2n1,inactive
